Screening data as filed in PubChem BioAssay.
Only a selection was taken, and hits are over-represented in it overall.
Tg IFNy HTS – inhibitors of Toxoplasma gondii growth with IFN-gamma; activity change, negative = inhibition, % (test concentration not listed); 69,000 tested, 3.8% active; Toxoplasma gondii growth in IFN-gamma-treated host cells; hits give low values; in the data active means activity change below about -70%, passing the limit was not always enough;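 further: host cells are HeLa cells infected with Toxoplasma gondii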
* = called active by the depositor; i = inactive.

SMILES	Tg IFNy HTS
CC(=O)CSc1nc2c(cc1C#N)CCCC2	372.7
COc1ccc(OC)c(NC(=O)c2c(O)c3cccnc3n(-c3ccc(F)cc3)c2=O)c1	113.5
CC(NC(=O)CCSCc1ccc(F)cc1)c1cn2ccsc2n1 (centres undefined)	3.0
COc1ccc(OC)c(S(=O)(=O)NCCc2sc(-c3ccc(F)cc3)nc2C)c1	69.2
O=C(OCc1ccccc1)c1ccccc1	4.9
CCC(C)N(Cc1ccc(S(C)(=O)=O)cc1)Cc1ccsc1 (centres undefined)	-1.3
Cc1noc(-c2ccc(N3CCN(C)C(C(=O)O)C3)nc2)n1 (centres undefined)	-0.9
Cc1nc2ccccn2c(=O)c1CCN1CCC(C(=O)c2ccc(F)cc2)CC1	3.8
Cc1ccc(-c2nc(Cn3nnc(C(=O)NCc4ccc(F)cc4)c3C)c(C)o2)cc1	109.8
C=CC(=O)Nc1cccc(Oc2nc(Nc3ccc(N4CCN(C)CC4)cc3)ncc2Cl)c1	-57.1
CC(C)C(=O)Nc1nc(-c2ccc(Br)cc2)cs1	65.1
Cc1ccc(-c2nc(C(=O)N3CCCC(C)C3)c3n2CCCCC3)cc1 (centres undefined)	-95.9*
CCC(=O)N1CCc2cc(S(=O)(=O)N3CCC(n4nc(C)cc4C)CC3)ccc21	-2.3
Cc1cccc(Nc2ncnc3ccccc23)c1	-51.0
COCCN1CCC(Cn2ccnc2-c2ccc(NC(C)=O)cc2)C1 (centres undefined)	3.0
CCn1c(SC)nnc1C1CCCN(S(=O)(=O)c2ccc3c(c2)OCCO3)C1 (centres undefined)	29.5
Cc1ccsc1C(=O)N1CCc2nc(N3CCOCC3)nc(NC(C)C)c2C1	-20.4
Cc1ncc(Cl)cc1S(=O)(=O)N1CCN(C(=O)C2CCCCC2)CC1	-10.5
Cc1ccc(NC(=O)c2c(O)c3ccccc3[nH]c2=O)cc1C	i
COc1cc(NC(=O)N2CCc3nc(-c4ccc(C)cc4)sc3C2)cc(OC)c1	31.2
CC(C)N1CCC2(CC1)CC(NC(=O)[C@H]1CCCO1)c1ccccc1O2 (some centres undefined)	-50.1
COc1cccc(CNC(=O)Cn2ncc3c(N4CCCCCC4)ncnc32)c1	-50.9
OC(COCc1ccccc1)CN1CCNCC1 (centres undefined)	-10.5
COc1ccc(NC(=O)c2c(O)c3cccnc3n(-c3ccccc3)c2=O)cc1	-0.8
COc1ccc(S(=O)(=O)Nc2ccc3c(c2)C(=O)N([C@@H](C)CO)C[C@@H](C)[C@@H](CN(C)C(=O)Nc2c(C)noc2C)OCCCC[C@H](C)O3)cc1	-77.9*
SMILES	Tg IFNy HTS
CC(C)c1noc(-c2cc(=O)n(CC(=O)Nc3cccc(F)c3)c3ccccc23)n1	40.2
CC1CCN(c2ncnc3c2cnn3CC(=O)NCc2ccccc2)CC1	-101.4*
Cc1ccc(C)c(CNC(=O)c2nc(N3CCOCC3)c3ccccc3n2)c1	-87.3*
CN(C)C(=O)[C@H]1CNC[C@@H]1c1ccnc(N2CCCCC2)n1	-1.7
CC(C)[C@H](NS(=O)(=O)c1ccc(-c2ccc(Br)cc2)cc1)C(=O)O	36.9
CCN1c2cc(C)ccc2-n2cccc2C12CCN(S(=O)(=O)c1ccccc1)CC2	-78.7*
Cc1cc2cc(NC(=O)CN3C(=O)NC(C)(c4ccccc4)C3=O)cc(Cl)c2o1 (centres undefined)	-77.2*
COc1ccccc1N1CCN(Cc2nc(-c3ccc(Br)cc3)cs2)CC1	-71.9*
O=C(NCc1ccccc1)c1c(O)c2cccnc2n(-c2ccc(F)cc2)c1=O	74.8
CC(C)n1nc(CN2CCCC2)c2c1CN(C(=O)c1ccc[nH]1)CC2	-44.3
CCN(CC)C(=O)c1[nH]c(C)c(C)c1C	-58.8
Cc1ccc(Nc2nc(C(=O)NCc3cccnc3)nc3ccccc23)cc1	-81.7*
O=C(c1ccccc1F)N1CCc2c([nH]c3ccccc23)C1c1ccc(F)cc1 (centres undefined)	280.8
CCCn1ccnc1CN1CCCC(c2nn(C)c(=O)n2CC)C1 (centres undefined)	3.6
CC(=O)N1CCO[C@H]2CCN(C(=O)c3cn(C)cn3)C[C@H]21	-45.9
CCOC(=O)N1CCC(N2[C@@H]3CC[C@H]2CNC(=O)C3)CC1	-5.7
CCOC(=O)c1csc(-c2snnc2C)n1	-15.7
C[C@H](CO)N1C[C@H](C)[C@H](CN(C)C(=O)c2cc(-c3ccccc3)on2)OCc2cnnn2CCCC1=O	-75.6*
Cc1nccn1CCCn1cncc1-c1ccc2c(c1)CC(C)(C)O2	-28.7
Cc1cc(-c2cnc(N3CCCC3)nc2C2CCN(C(=O)c3n[nH]c4c3CCC4)CC2)on1	-82.3*
CN(C)CCN1C[C@@H]2CN(S(=O)(=O)c3cccs3)C[C@H]2C1=O	43.5
CCN1c2cc(C)ccc2-n2cccc2C12CCN(C(=O)Nc1cccc(SC)c1)CC2	-87.4*
Cc1cc(C)cc(Nc2nc(-c3nnc(-c4ccccc4)o3)nc3ccccc23)c1	42.1
Cc1nnsc1CN(C)Cc1ccc(-n2cncn2)cc1	4.8
O=c1cc(-c2ccccc2)oc2c(O)c(O)ccc12	-91.5*
COC(=O)c1sc2ccccc2c1Cl	8.1
